According to PubChem BioAssay AID1645870 (National Center for Advancing Translational Sciences (NCATS), 2021):
Several values for one entry are separate records, joined by “and”; a condition that tells them apart may be missing. Identical values can stand only once. Hit rate of the full screen: of about 59,000 compounds, about 1,500 (2.5%) were called active. Entries that show only a call come without a potency. About 10% were inconclusive and are not listed. The call rests on the fitted dose curve; in most records, active means well fitted inhibition curve with a large enough effect; inconclusive means small, poorly fitted or top-dose-only effect; inactive means flat fitted curve, though single readings scatter. For the sample, actives were picked, then their nearest neighbours and some compounds at random. More than one record can exist for a structure, and the calls need not agree.

target: N-terminal Xaa-Pro-Lys N-methyltransferase 1 (Homo sapiens) (UniProt Q9BV86); assay: Primary qHTS for Inhibitors of N-terminal methyltransferase 1 (NTMT1): MTaseGlo Assay; conditions: NTMT1 MTase-Glo SAH luminescence, purified enzyme; series mostly up to 114 µM; further: nearly all actives have a fitted effect of over 65% in size
Sequence (Q9BV86 whole entry, looked up): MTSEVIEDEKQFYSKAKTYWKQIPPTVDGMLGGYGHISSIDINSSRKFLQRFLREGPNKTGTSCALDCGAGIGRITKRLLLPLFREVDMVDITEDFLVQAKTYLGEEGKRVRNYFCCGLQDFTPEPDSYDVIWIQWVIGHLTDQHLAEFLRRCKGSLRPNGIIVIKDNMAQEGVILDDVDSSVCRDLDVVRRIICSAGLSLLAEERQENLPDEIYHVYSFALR
Text: Assay Submitter (PI): Rong Huang Ph.D.
Purdue University, West Lafayette, IN 47907
The N-terminal methytransferase 1 is the first methyltransferase that methylates protein alpha-N-amines and plays an important role in regulating cell mitosis, chromatin interactions and DNA repair. It is observed to be over-expressed in various cancer patient tissues like malignant melanoma and colorectal cancer tissues. Knockdown of NTMT1 in cancer cells causes cell mitotic defects and enhances sensitivity to DNA damaging chemotherapeutics. […] These critical cellular processes in which NTMT1 is implicated, coupled with emerging links to cellular dysfunction, strengthen the inference that NTMT1 is a compelling novel anticancer target. Progress have been made in understanding the molecular properties of NTMT1 and the biological consequences of protein alpha-N-terminal methylation, but there are no specific small molecule probes available for NTMT1 to fully characterize its MTase activity. To address this unmet need, a panel of assay is created and established to enable quantitative high-throughput screening (qHTS) for novel, potent, and selective small molecule NTMT1 inhibitors. Two orthogonal qHTS that use different reagents (ThioGlo vs. MTaseGlo) are developed for primary robotic screening against the NCATS chemical library of more than 400,000 small molecules. Identified inhibitors are reacquired, validated, and further characterized.
MTaseGlo Assay is a luminescence screen that measure the activity of methyltransferases based on the reaction product S-adenosyl homocysteine (SAH). The substrate SAM is converted to SAH upon enzyme activation. MTase-Glo reagent and detection solution convert SAH to ATP and measure the light from the luciferase reaction.
Materials: NTMT1 enzyme, substrate SPKRIA, control peptide RCC1-6 is provided by the Huang laboratory.
SEQUENCE No. (e.g., 1, 2, 3, etc.); […] (e.g., Cells, Incubation, Reagent, etc.); VALUE; DESCRIPTION
1; Enzyme; 3 uL; Dispense enzyme mixture (final concentrations of 125 nM NTMT1 and 100 uM SAM) into Greiner 1536-well white / solid bottom assay plate (Greiner Bio One, Monroe, NC).
2; Compounds; 23 nL; Compounds and controls were transferred via a Kalypsys Pin Tool (Wako USA) equipped with a 1536-slotted pin array (Wako Automation, Richmond, VA)
3; Incubation; 15 min; Incubate at room temperature
4; Substrate; 1 uL; Dispense 1 uL of substrate at final concentration of 1 uM. Buffer solution was dispensed in control wells. The assay plate was covered with metal lids.
5; Incubation; 30 min; Incubate at room temperature, protected from lights.
6; Reagent; 1 uL; Dispensed 5x MTase-Glo detection reagent (R) into the assay plate. The plate was covered with metal lids.
7; Incubation; 30 min; Incubate the assay plates at room temperature in the dark to allow for SAH to be converted to ADP.
8; Reagent; 5 uL; Dispense 5 uL of 1x MTase-Glo Detection Solution (R) to allow for ADP to be converted to ATP which was then detected with a luciferase reaction.
9; Centrifuge; 15 sec; Centrifuge the assay plate for 15 seconds at 1000 RPM.
10; Incubation; 30 min; Assay plates were incubation at room temperature in the dark.
11; Detection; Luminescence; Plates were read on ViewLux detector (PerkinElmer). Data were normalized to no-enzyme (0% activity) and no-inhibitor (DMSO; 100%) controls, and the resulting percent inhibition data were fitted to a 4-parameter Hill equation using GraphPad Prism.
Potency means the concentration at half of the fitted maximal effect.

SMILES	Potency
COc1ccc(C2Nc3ccccc3C(=O)N2Cc2ccc(CNC(=O)CO)cc2)cc1COc1ccc(NC(C)=O)cc1 (centres undefined)	inactive
COc1cccc(C2c3c(ncn(-c4cccc(Br)c4)c3=N)Oc3ccc4ccccc4c32)c1 (centres undefined)	inactive
CCCN1CCN(CCCNC(=O)c2ccc3nc(Cc4ccccc4)oc3c2)CC1	inactive
COC(=O)c1ccccc1NC(=O)c1ccc(C#N)cc1	inactive
COc1ccc(Cn2ccn(Cc3cccc(OC)c3)c(=O)c2=O)cc1	inactive
COC(=O)c1cccc(Cn2nnc3sc4c(c3c2=O)CCC(C(C)(C)C)C4)c1 (centres undefined)	inactive
COc1ccc(C(CC(=O)N2CC(C)CC(C)C2)c2c(O)cc(OC)cc2OC)cc1 (centres undefined)	inactive
N#CN1CCC(NC(=O)c2ccc(F)cc2)CC1	inactive
O=C(Nc1ncc(Cc2ccc(C(F)(F)F)cc2)s1)c1ccc(-c2ccc([N+](=O)[O-])cc2)o1	inactive
Cc1c(C)n(Cc2ccc(Cl)cc2)c2ccc(C(=O)N3CCN(c4ccccc4F)CC3)cc12	inactive
COc1cc(NC(=O)c2cc3ccc4cccnc4c3[nH]2)cc(OC)c1OC	inactive
CCN(CC)CCNc1ncnc2c1cnn2-c1cc(Cl)ccc1C	inactive
Cc1cc(C)n2ncc(C(=O)Nc3ccc4c(c3)OCCO4)c2n1	inactive
Cc1cc(C)n2ncc(C(=O)Nc3ccc(C)c(C)c3)c2n1	inactive
COc1ccc(C2=Nn3c(nnc3-c3ccccc3F)SC2)cc1OC	inactive
N#Cc1ccc(OC2=NS(=O)(=O)c3ccccc32)cc1	inactive
C=CCNc1oc(-c2cccnc2)nc1C#N	inactive
COc1ccc(C2Nc3cccc(OC)c3C(=O)N2Cc2ccccc2)cc1COc1ccc(NC(C)=O)cc1 (centres undefined)	inactive
N#Cc1c(N)nc(N)nc1N[C@H](c1nc2c(F)ccc(Cl)c2c(=O)n1-c1cccnc1)C1CC1	inactive
FC(F)(F)c1cc(Cl)cc(-c2ccc(CNc3nc(-c4ccccc4C(F)(F)F)nc4ccccc34)cc2)c1	inactive
O=C(CNC(=O)c1ccc(Cl)cc1Cl)OC(C(=O)Nc1cc(C(F)(F)F)ccc1Cl)c1ccccc1 (centres undefined)	inactive
COc1ccc(-c2nc3c(c(SCC(=O)Nc4ccc(C(=O)O)cc4)n2)Cc2ccccc2O3)cc1	11.2 µM (active)
NC(=O)C1CCN(c2nc(-c3cccc(F)c3)cs2)CC1	inactive
CC(C)c1ccc(C2CC(=O)N3CN(C4CCCCC4)CSC3=C2C#N)cc1 (centres undefined)	11.2 µM (active)

SMILES	Potency
O=C(Nc1cc(Cc2ccccc2)ccn1)c1ccc(-c2cccc([N+](=O)[O-])c2)o1	inactive
O=C(Nc1ccc(Cl)c(Cl)c1)Nc1nnc(-c2ccc(F)cc2)s1	inactive
CN(C)C/C=C/C(=O)Nc1ccc(C(=O)N2CCC[C@@H](Nc3ncc(Cl)c(-c4c[nH]c5ccccc45)n3)C2)cc1	inactive
Cc1cccc(C2N=C(Nc3nc4ccccc4o3)NC3=C2C(=O)CCC3)c1 (centres undefined)	inactive
COc1cc2ncnc(Nc3cccc(Cl)c3F)c2cc1OC(=O)N1CCN(C)C[C@H]1C	35.5 µM (active) and 39.8 µM (active)
C[S+](=O)([O-])c1ccc(-c2ccc(=O)n(CC(=O)NCCc3ccccc3)n2)cc1	inactive
Cc1cc(C2N=C(Nc3nc4ccccc4o3)NC3=C2C(=O)CCC3)n[nH]1 (centres undefined)	inactive
CN1C(=O)[C@@H](NC(=O)c2n[nH]c(Cc3ccccc3)n2)COc2ccccc21	inactive
Oc1ccccc1-c1nc2ccc(Cl)cn2c1Nc1ccc2c(c1)OCCO2	inactive
N#CN1CCC(NS(=O)(=O)c2cccc(F)c2)C1 (centres undefined)	inactive
COc1ccc(C2Nc3ccccc3C(=O)N2Cc2ccc(Cl)cc2)cc1COc1ccc(NC(C)=O)cc1 (centres undefined)	inactive
COc1cccc(C(=O)Nc2ccc3nc4n(c(=O)c3c2)CCCCC4)c1	50.1 µM (active)
Fc1ccc(Cl)cc1-c1nc(Nc2ccncc2)c2nccnc2n1	inactive and 39.8 µM (active)
CCN(CC)CCNC(=O)c1c(C)[nH]c(C=C2C(=O)Nc3ccc(F)cc32)c1C	44.1 µM (active)
COc1ccc(-c2cncc(NC(=O)c3cccs3)c2)cc1OC	inactive
O=S(=O)(c1ccc2c(c1)OCCO2)N1CCN(S(=O)(=O)c2cc(F)ccc2F)CC1	inactive
CCOc1ccccc1NC(=O)CN1CCN(S(=O)(=O)c2ccc(Br)cc2)CC1	inactive
CCOc1ccccc1C(=O)Nc1ccc(S(=O)(=O)N2CCCCC2c2cccnc2)cc1 (centres undefined)	79.4 µM (active)
O=C(Nc1ccc(S(=O)(=O)Nc2nccs2)cc1)C1CC(OCc2ccccc2)C1 (centres undefined)	inactive
Cc1ccc(CNc2ccc(N3CCCCC3)cc2)cc1	inactive
FC(F)(F)c1cccc(N2CCN(C(=S)Nc3ccncc3)CC2)c1	inactive
COc1ccccc1-c1c[nH]c2ncc(-c3cncc(C(=O)N(C)C)c3)cc12	39.8 µM (active)
NC(=O)c1cnc2[nH]ccc2c1NC1C2CC3C[C@H]1CC(O)(C3)C2 (some centres undefined)	inactive
O=C(CSc1ncc(CO)n1Cc1ccc(F)cc1)NCc1ccco1	inactive

SMILES	Potency
CC(=O)c1cccc(-c2ccc(-c3nc4ccccc4c(=O)[nH]3)o2)c1	inactive
Nc1ccc(C(=O)Nc2ccccc2N)cc1	inactive
O=C(Nc1ccc(S(=O)(=O)N2CCC(c3nc4ccccc4s3)CC2)cc1)c1ccccc1F	inactive
O=C(NC(c1ccco1)c1cc(Cl)c2cccnc2c1O)c1ccccc1 (centres undefined)	inactive
Cc1ccc(N2CCN(C(=S)Nc3cc(C)ccn3)CC2)cc1	79.4 µM (active)
CCOc1ccc(CCNC(=O)c2cc3ccccc3n2Cc2ccc(Cl)c(F)c2)cc1OCC	inactive
COc1cccc(C(=O)NC2CCN(C#N)CC2)c1	inactive
CN1CCOc2cc(S(=O)(=O)N3CCN(S(=O)(=O)c4c(F)cccc4F)CC3)cnc21	inactive
COc1ccc(NC(=O)CSc2nc3ccccc3[nH]2)cc1	inactive
C[C@H](NC(=O)c1c(N)nn2cccnc12)c1cc2cccc(C#Cc3cnn(C)c3)c2c(=O)n1-c1ccccc1	inactive
CCCn1c(-c2ccc(F)cc2)nc2c(NCC3CCCN3CC)nc(C)nc21 (centres undefined)	inactive
O=C1CCCC2=C1C(c1[nH]ncc1Cl)N=C(Nc1nc3ccc(F)cc3o1)N2 (centres undefined)	inactive
COc1cc2nc(Nc3ccccc3)nc(NC3CC3)c2cc1OC	50.1 µM (active)
Cc1cc(NS(=O)(=O)c2cc3c(cc2F)NC(=O)CC3)ccc1F	inactive
CN(CC(F)(F)F)c1nc(NCc2ccc(-c3cccnc3)cc2)c2ccccc2n1	inactive
Cc1cc(C(=O)Nc2cccc(C(F)(F)F)c2)c2c(C)nn(-c3cccc(F)c3)c2n1	inactive
COc1ccc(C2Nc3ccccc3C(=O)N2Cc2ccccc2)cc1COc1ccc(C(N)=O)cc1 (centres undefined)	inactive
Cc1ccc(C)c(N2CCN(CCCNC(=O)Nc3ccc(Cl)cc3)CC2)c1	inactive
CC1=C(C(=O)Nc2ccccc2C)C(c2ccccc2Br)N=C(Nc2nc3ccccc3o2)N1 (centres undefined)	inactive
CN1CC[C@H](c2c(O)cc(O)c3c(=O)cc(-c4ccccc4Cl)oc23)[C@H](O)C1	31.6 µM (active)
OC1CCC(Nc2nc(-c3ccccc3)nc3[nH]ccc23)CC1 (centres undefined)	inactive
Cc1ccc2nc3sc(C(=O)NCCc4cccnc4)cc3cc2c1	inactive
Cc1cn([C@H]2C[C@H](N[S+](=O)([O-])Cc3ccc(Cl)cc3)[C@@H](CO)O2)c(=O)[nH]c1=O	inactive
Cc1cc(C)c(/C=C2\C(=O)Nc3ccccc32)[nH]1	inactive

SMILES	Potency
Cc1cc(C)n2ncc(C(=O)N3CCCC3)c2n1	inactive
CCOc1ccc(CCNC(=O)c2cc3sccc3n2CCN2CCOCC2)cc1OCC	inactive
Cc1ccc(-c2ccc(=O)n(CCNC(C)c3ccco3)n2)cc1 (centres undefined)	inactive
Cn1cnc(CN=C2NC3=C(C(=O)CCC3)C(c3[nH]ncc3Cl)N2)c1 (centres undefined)	inactive
Cc1nc(-c2ccccc2C(C)C)nc(NCc2ccc(-c3cccnc3)cc2)c1C	inactive
Cc1cc(Nc2cccc(C(F)(F)F)c2)nc2ccc(NC(=O)c3ccc(=O)[nH]c3)cc12	inactive
Fc1cc(Nc2nc(-c3ccncc3)nc3ccccc23)ccc1-n1cncn1	inactive
[O-][n+]1onc(-c2ccccc2)c1CO	inactive
NC(=O)C1CCN(c2ncc(-c3ccc(Cl)cc3)s2)CC1	inactive
Cc1ccc(-c2cc(C(=O)Nc3cccc(Cl)c3)c3ccccc3n2)cc1C	inactive
O=C1COc2cc([S+](=O)([O-])Nc3ccc(Cl)c(Cl)c3)c(Cl)cc2N1	inactive
O=C(NCc1nnc(C(=O)Nc2ccc(C(F)(F)F)cc2Cl)o1)c1ccccc1	inactive
COc1ccc(Cn2ccn(CC(=O)Nc3cc(C)ccc3C)c(=O)c2=O)cc1	79.4 µM (active)
Cc1cc(Oc2ccc3nc(COc4ccc(CC5SC(=O)NC5=O)cc4)n(C)c3c2)cc(C)c1N (centres undefined)	inactive
C=Cc1c(C)c2cc3nc(cc4[nH]c(cc5nc(cc1[nH]2)C(C)=C5CCC(=O)O)c(CCC(=O)OC)c4C)[C@@]1(C)C3=CC=C(C(=O)OC)[C@H]1C(=O)OC	50.1 µM (active)
NC(=O)C1CCN(c2cc(-c3ccc4c(c3)OCCCO4)ncn2)CC1	inactive
CC(C)=CCC[C@](C)(O[C@@H]1O[C@H](CO[C@@H]2O[C@H](CO)[C@@H](O)[C@H](O)[C@H]2O)[C@@H](O)[C@H](O)[C@H]1O)[C@H]1CC[C@]2(C)[C@@H]1[C@H](O)C[C@@H]1[C@@]3(C)CC[C@H](O[C@@H]4O[C@H](CO)[C@@H](O)[C@H](O)[C@H]4O[C@@H]4O[C@H](CO)[C@@H](O)[C@H](O)[C@H]4O)C(C)(C)[C@@H]3CC[C@]12C	inactive
Cc1c(Cl)cccc1NC(=O)N1CCN(C(=O)c2nsc3ccccc23)CC1	inactive
O=C(Nc1ccc(Cl)c(Cl)c1)Nc1nnc(N2CCNCC2)s1	50.1 µM (active)
N#Cc1nc(Nc2cccc(Cl)c2)nc(NC2CCCC2)n1	inactive
N#CSc1cc(SC#N)c(N)nc1N	7.8 µM (active)
O=C(Nc1ccccn1)c1sc2ccc([N+](=O)[O-])cc2c1Cl	inactive
